# The supplement of paper PMC6607015
# Where a name gives a salt, the structure may show the parent alone.
# Tests used:
# Settings in all cases: compound concentration in added solution (µM; 5 µl added to 20 µl cells): 10; 18 h
# A431 [1] = assay: LBPA endosome anti-LBPA integrated intensity (sum per cell), Z-score; higher = more LBPA staining
# Procedure, shortened: (§1)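 The data are Z-scores, normalised in AcuityXpress, of integrated LBPA or filipin intensity in each cell, either whole-cell or restricted to LBPA endosomes. HeLa MZ or A431 cells, 3,500 per well in 20 µl, were seeded onto 5 µl of 10 µM compound solution in duplicate 384-well plates and incubated 18 h. Fixed cells were stained and imaged, with intensities extracted by MetaXpress segmentation.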
# HeLa MZ [2] = assay: as above
# Procedure, shortened: as §1
# A431 [3] = assay: whole-cell filipin (free cholesterol) integrated intensity, Z-score; higher = more cholesterol staining
# Procedure, shortened: as §1
# HeLa MZ [4] = assay: as above
# Procedure, shortened: as §1
# A431 [5] = assay: filipin (cholesterol) integrated intensity within LBPA endosomes, Z-score; higher = more cholesterol in LBPA endosomes
# Procedure, shortened: as §1
# HeLa MZ [6] = assay: as above
# Procedure, shortened: as §1
SMILES,LBPA endosome anti-LBPA integrated intensity (z-score) (A431 [1]),LBPA endosome anti-LBPA integrated intensity (z-score) (HeLa MZ [2]),whole-cell filipin (z-score) (A431 [3]),whole-cell filipin (z-score) (HeLa MZ [4]),filipin (z-score) (A431 [5]),filipin (z-score) (HeLa MZ [6])
c1ccc([C@H]2CN3CCSC3=N2)cc1 [Levamisole hydrochloride],-0.398,0.59,-0.758,-0.886,-0.52,-0.182
COCCCOc1ccnc(C[S+]([O-])c2nc3ccccc3[nH]2)c1C (configuration not stated) [Rabeprazole Sodium salt],-0.587,-0.545,0.0453,1.99,-0.44,-0.189
CN(C)CCN1C(=O)c2ccccc2N(C)c2ccccc21 [Dibenzepine hydrochloride],-0.357,0.481,-0.676,-0.7,-0.373,0.00611
Cc1onc(-c2c(F)cccc2Cl)c1C(=O)N[C@@H]1C(=O)N2[C@@H]1SC(C)(C)[C@@H]2C(=O)O [Flucloxacillin sodium],-0.384,0.147,-0.112,-0.558,-0.348,-0.62
C1N2CN3CN1CN(C2)C3 [Methenamine],-0.374,0.113,-0.146,0.773,-0.379,-0.0431
CN1CCC(=C2c3ccccc3CCc3sccc32)CC1 [Pizotifen malate],2.92,2.11,2.58,-0.0276,2.82,1.53
CC(Oc1ccccc1)C(=O)N[C@@H]1C(=O)N2[C@@H]1SC(C)(C)[C@@H]2C(=O)O (some centres not stated) [Phenethicillin potassium salt],-0.589,-1.24,-0.612,-0.336,-0.493,-0.525
Nc1ccc(S(=O)(=O)NC(=O)c2ccccc2)cc1 [Sulfabenzamide],-0.476,-1.38,-0.453,-0.0901,-0.451,-0.401
CCCCC1(COC(=O)CCC(=O)O)C(=O)N(c2ccccc2)N(c2ccccc2)C1=O [Suxibuzone],-0.274,0.271,-0.0127,0.34,-0.358,-0.384
N[C@@H]1CONC1=O [D-cycloserine],-0.278,-0.4,-0.132,-0.322,-0.405,-0.523
CCn1cc(C(=O)O)c(=O)c2cc(F)c(N3CCN(C)CC3)cc21 [Pefloxacine],-0.525,-0.713,-0.866,-1.02,-0.571,-0.621
CN[C@@H]1[C@H](O[C@H]2[C@H](O[C@H]3[C@H](O)[C@@H](O)[C@H](N=C(N)N)[C@@H](O)[C@@H]3N=C(N)N)O[C@@H](C)[C@]2(O)C=O)O[C@@H](CO)[C@H](O)[C@H]1O [Streptomycin sulfate],-0.673,-1.38,-0.979,-0.78,-0.577,-0.576
CN(C)c1nc(N(C)C)nc(N(C)C)n1 [Altretamine],-0.54,-1.33,-0.283,-0.6,-0.517,-0.671
Nc1ncnc2c1ncn2C1OC(COP(=O)(O)O)C(O)C1O (configuration not stated) [Adenosine 5'-monophosphate monohydrate],-0.591,0.12,-0.666,0.0121,-0.493,-0.612
CCOc1ccc(Cc2nccc3cc(OCC)c(OCC)cc23)cc1OCC [Ethaverine hydrochloride],0.203,2.53,0.476,0.57,-0.238,0.366
O=c1[nH]c(=O)n([C@H]2C[C@H](O)[C@@H](CO)O2)cc1I [Idoxuridine],-0.506,0.506,-0.368,0.357,-0.479,-0.063
N=C(N=C(N)N)N1CCOCC1 [Moroxidine hydrochloride],-0.598,-1.32,-1.06,-0.892,-0.527,-0.669
CNCCCN1c2ccccc2CCc2ccccc21 [Desipramine hydrochloride],2.09,0.947,1.99,0.636,2.34,2.58
Clc1ccc2c(c1)C(N1CCNCC1)=Nc1ccccc1O2 [Amoxapine],3.32,0.828,0.789,-0.797,2.56,1.55
COc1ncnc(NS(=O)(=O)c2ccc(N)cc2)c1OC [Sulfadoxine],-0.426,-0.662,0.0314,-0.436,-0.379,-0.505
CCOC(=O)NNc1nncc2ccccc12 [Todralazine hydrochloride],-0.642,-1.72,-0.897,-0.795,-0.572,-0.622
N/C(=N\C(=O)c1nc(Cl)c(N)nc1N)NCc1ccccc1 [Benzamil hydrochloride],0.224,1.13,0.167,0.672,-0.0522,0.566
NS(=O)(=O)Cc1noc2ccccc12 [Zonisamide],-0.257,0.173,-0.0819,0.0656,-0.385,-0.275
CCCc1nc2c(C)cc(-c3nc4ccccc4n3C)cc2n1Cc1ccc(-c2ccccc2C(=O)O)cc1 [Telmisartan],-0.132,0.924,0.0869,0.281,-0.34,-0.264

SMILES,LBPA endosome anti-LBPA integrated intensity (z-score) (A431 [1]),LBPA endosome anti-LBPA integrated intensity (z-score) (HeLa MZ [2]),whole-cell filipin (z-score) (A431 [3]),whole-cell filipin (z-score) (HeLa MZ [4]),filipin (z-score) (A431 [5]),filipin (z-score) (HeLa MZ [6])
C#Cc1cccc(Nc2ncnc3cc(OCCOC)c(OCCOC)cc23)c1 [Erlotinib],1.24,2.03,-0.02,0.532,0.124,0.831
CN1CC2c3ccccc3Oc3ccc(Cl)cc3C2C1 (configuration not stated) [Asenapine maleate],2.13,2,0.865,-0.413,1.3,0.927
CC1(C)[C@@H](OC(=O)CCC(=O)O)CC[C@]2(C)[C@H]3C(=O)C=C4[C@@H]5C[C@@](C)(C(=O)O)CC[C@]5(C)CC[C@@]4(C)[C@]3(C)CC[C@@H]12 [Carbenoxolone disodium salt],-0.362,0.399,-0.0877,0.214,-0.408,-0.356
O=C1c2ccccc2S(=O)(=O)N1CCCCN1CCN(c2ncccn2)CC1 [Ipsapirone],-0.419,0.911,-0.664,-0.262,-0.426,0.0372
CN(C)CCOC(c1ccccc1)c1ccccc1.Cn1c(=O)c2[nH]c(Cl)nc2n(C)c1=O [Dimenhydrinate],-0.457,0.504,-0.514,-0.355,-0.463,-0.165
Nc1nc2ccc(OC(F)(F)F)cc2s1 [Riluzole hydrochloride],-0.418,-0.758,-0.48,-0.459,-0.501,-0.474
CC1(C)O[C@@H]2C[C@H]3[C@@H]4CCC5=CC(=O)CC[C@]5(C)[C@@]4(F)[C@@H](O)C[C@]3(C)[C@]2(C(=O)CCl)O1 [Halcinonide],-0.266,-0.708,-0.0733,0.0912,-0.203,-0.18
CC(C(=O)O)c1ccc(-c2ccccc2)c(F)c1 (configuration not stated) [Flurbiprofen],-0.227,0.0649,0.155,-0.426,-0.328,-0.513
O=C(O)c1ccccc1OP(=O)(O)O [Fosfosal],-0.256,0.942,-0.159,0.251,-0.274,-0.0166
Cc1cnc(C(=O)O)c[n+]1[O-] [Acipimox],-0.468,-0.426,-0.532,-0.464,-0.503,-0.519
CN(C)CCn1nnnc1SCC1=C(C(=O)O)N2C(=O)[C@@H](NC(=O)Cc3csc(N)n3)[C@H]2SC1 [Cefotiam hydrochloride],-0.662,-1.47,-0.797,-1.09,-0.548,-0.711
N=C(N)N1CCc2ccccc2C1 [Debrisoquin sulfate],-0.566,-0.193,-0.719,-0.695,-0.556,-0.606
CC1(C)S[C@@H]2[C@H](NC(=O)Cc3ccccc3)C(=O)N2[C@H]1C(=O)O [Benzathine benzylpenicillin],-0.419,0.43,0.0117,0.113,-0.376,-0.279
C=C1c2c(Cl)ccc(O)c2C(=O)C2=C(O)[C@]3(O)C(=O)C(C(N)=O)=C(O)[C@@H](N(C)C)[C@@H]3[C@@H](O)[C@H]12.O=C(O)c1cc(S(=O)(=O)O)ccc1O [Meclocycline sulfosalicylate],-0.505,-0.19,-0.811,-1.34,-0.554,-0.823
CCOC(=O)[C@@](C)(N)Cc1ccc(O)c(O)c1 [Methyldopate hydrochloride],-0.346,-0.632,-0.323,-0.577,-0.327,-0.42
Clc1ccccc1CN1CCc2sccc2C1 [Ticlopidine hydrochloride],-0.571,-1.16,-0.834,-0.662,-0.515,-0.675
O=C(O)CNC(=O)C(CS)Cc1ccccc1 (configuration not stated) [Thiorphan],-0.785,-1.92,-0.897,-0.571,-0.691,-0.682
CCCCNc1c(C(=O)OCC)c(C)nc2c1cnn2CC [Tracazolate hydrochloride],0.273,1.37,0.113,1.2,0.00245,0.287
C[C@H]1O[C@H](O[C@H]2[C@H](O)[C@@H](O)[C@@H](O[C@H]3[C@H](O)[C@@H](O)C(O)O[C@@H]3CO)O[C@@H]2CO)[C@H](O)[C@@H](O)[C@@H]1N[C@H]1C=C(CO)[C@@H](O)[C@H](O)[C@H]1O (some centres not stated) [Acarbose],-0.482,-0.645,-0.828,-0.123,-0.508,-0.442
Cc1scc2c1N(C(=O)CN1CCN(C)CC1)c1ccccc1NC2=O [Telenzepine dihydrochloride],-0.645,0.0897,-0.931,-0.897,-0.595,-0.401
CN(C)CCCC1(c2ccc(F)cc2)OCc2cc(C#N)ccc21 (configuration not stated) [Citalopram Hydrobromide],-0.329,1.58,0.204,0.212,-0.352,0.534
CC(=O)c1ccc2c(c1)N(CCCN(C)C)c1ccccc1S2 [Acetopromazine maleate salt],1.92,2.14,0.736,-0.149,1.18,1.7
CCCCOC(=O)c1ccc(N)cc1 [Butamben],-0.33,0.449,-0.437,-0.221,-0.356,-0.552
